# From PubChem BioAssay (NCI)
# “And” between values parts separate entries of the source, which are not always exact repeats. Equal values may be shown once. About 83,000 compounds went through this panel and 20% of them were active in at least one assay; those are over-represented in the sample as a whole.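 In brief: 96-well plates, 48 h treatment, single concentration, percent growth endpoint.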 Values without a mark were called inactive. The source made the active and inactive calls. Rule for the calls: active = growth percent below 10; inactive = the rest.
# Test system: MDA-MB-468 breast
# Assay: NCI-60 one-dose screen, 48 h (100 = growth as untreated, 0 = no growth, -100 = all killed)
# Settings: 10 µM unless noted
row,Compound,growth
1,Nc1nc(NC2CC2)cc(-c2cccc(Cl)c2Cl)n1,30.8%
2,NS(=O)(=O)c1cc2c(cc1Cl)NC=NS2(=O)=O,108%
3,CCOC(=O)C1=C(NC)OCC1=O,90.7%
4,O=C1CSC(c2ccccc2Cl)N1c1nnc(Cn2nnc3ccccc32)o1 (centres undefined),82.7%
5,O=C1C=CC2(O)OC(c3ccccc3)CC(=O)C2=C1O (centres undefined),70.7%
6,CCCCN1CCN(c2ccc3nc(-c4ccc5nc(-c6ccc(OC)c(OC)c6)[nH]c5c4)[nH]c3c2)CC1,-74.9% (active)
7,COc1cc(-c2cc(-c3nc4cc(Cl)c(Cl)cc4[nH]3)[nH]n2)cc(OC)c1OC,51.7%
8,COc1cc2nc3cc([N+](=O)[O-])ccc3c(NCCNCC(C)(C)O)c2cc1OC,-37.5% (active)
9,O=S(=O)(NCCNc1nccc(-c2c(-c3ccc(F)c(O)c3)nc3occn23)n1)c1ccccc1,59.6%
10,CCOc1ccccc1/C=N\N=C(\N)N/N=C/c1ccccc1OCC,-8.3% (active)
11,O=C(Cn1cc(CN2CCCCCC2)nn1)Nc1ccc2c(ccn2Cc2ccccc2)c1,74.9%
12,O=c1cc(-c2ccc(Cl)cc2)[nH]c2ccccc12,85.6%
13,CCOC(=O)c1ccc(Nc2ccnc(SCC(=O)c3ccc(C#N)cc3)n2)cc1,48.1%
14,CCOC(=O)c1c(C)c2c(n1C)CSc1cc(C(=O)c3ccccc3)c(=O)[nH]c1-2,96.6% [100 µM]
15,Cc1cc(N(CCNc2ccnc3cc(Cl)ccc23)Cc2ccco2)nc(Cl)n1,-33.5% (active)
16,O=C(Oc1ccc2ccc(=O)oc2c1)c1ccc(Cl)cc1,115%
17,CCOC(=O)c1c(Cl)c2c(n1Cc1cccc(OC)c1)-c1oncc1CC2,11.1%
18,O=c1ccc2nc(-c3ccccc3)nn(-c3ccccc3)c-2c1,-81.6% (active)
19,CC1=CCC(OC(=O)C(C)(C)CC(O)(C(C)O)C(O)C2(C)C=CC(Cc3ccc(C(C)C)cc3)(C(C)C)CC2)(C(C)C)CC1 (centres undefined),83.1%
20,COc1cc(OC)c(S(N)(=O)=O)cc1C(=O)/C=C/c1ccc(Cl)cc1,-57.8% (active)
21,COc1cc(CNC(=O)Cc2ccccc2[N+](=O)[O-])ccc1OCC(=O)NO,98.7%

row,Compound,growth
1,NS(=O)(=O)c1ccc(CCNC(=O)/C=C/c2ccc(Cl)cc2)cc1,103%
2,Nc1c(C(=O)Nc2cccc3ccccc23)sc2nc3c(cc12)CCCC3,35%
3,CCOC(=O)c1cc2c(=O)oc3ccccc3c2oc1=O,88.2%
4,NS(=O)(=O)Oc1ccc2c(ccn2C(=O)C23CC4CC(CC(C4)C2)C3)c1,90.8%
5,Cc1ccc(-c2cnc3sc4ccc(Cl)cc4n23)cc1,103%
6,O=c1oc2ccc(F)cc2c(=O)n1-c1ccc(Br)cc1F,0.698% (active)
7,COc1cc(-c2cncn2-c2ccc(-c3nc4ccc(F)cc4s3)cc2)ccc1F,56.8%
8,COc1ccc(C(=O)Nn2c(NCC(=O)N3c4ccccc4Sc4ccccc43)nnc2-c2ccc(O)cc2)cc1,107%
9,CCCn1nc(C(=O)N(C)Cc2ccccc2)c2c1CCC(N1CCc3ccccc31)C2 (centres undefined),92.8%
10,O=C(O)COc1c(Cl)cc([N+](=O)[O-])cc1Cl,99.4%
11,CCN(CCO)CCNc1ccc(C)c2sc3cc(OC)ccc3c(=O)c12,87.7%
12,COc1ccc(Nc2cc(NC(=O)CNc3cc(OC)c(Cl)c(OC)c3Cl)ncn2)cc1,80.8%
13,[Cu+].[NH-][C@H]1C[N-]C(=O)[C@H]([C@H]2CCN=C(N)N2)[N-]C(=O)/C(=C\NC(N)=O)[N-]C(=O)[C@H](CNC(=O)C[C@@H](N)CCCN)[N-]C(=O)[C@H](CO)[N-]C1=O,96.2%
14,CC1=CC[C@@H]2C(C)(C)[C@@H](O)CC[C@@]2(C)[C@@H]1COc1ccc2ccc(=O)oc2c1,42.8%
15,CC1(C)CC[C@]2(C(=O)O)CC[C@]3(C)C(=CC[C@@H]4[C@@]5(C)Cc6c([nH]c7ccccc67)C(C)(C)[C@@H]5CC[C@]43C)[C@@H]2C1,53.4%
16,CSc1ccc(N2C(=N)C(=S)N(c3ccc(C)cc3)C2=O)cc1,121%
17,Cc1ccc(-c2cc3nc(-c4ccccc4)nc(C(Cl)Cl)n3n2)cc1,-61.4% (active)
18,CCCC(=O)NC(c1cccnc1)c1ccc2c(C)ccnc2c1O (centres undefined),-2% (active)
19,Cc1oc2ncnc(Nc3ccccc3)c2c1C(=O)NCCO,109%
20,CS(=O)(=O)C1=CN(CCO)C(=O)N2CCCN=C12,93.3%
21,c1cncc(-c2nc3ccccc3[nH]2)c1,102%

row,Compound,growth
1,O=C(Nc1nc2ccc(S(=O)(=O)Nc3ccc(C4(C(F)(F)F)CC4)cc3)cc2[nH]1)c1cnccn1,-12% (active)
2,COc1cccc(-c2nc3sccn3c2-c2ccnc(NCCCNS(=O)(=O)c3c(Cl)cccc3Cl)c2)c1,49.3%
3,CN1CC(c2ccc(Br)cc2)C(C(=O)c2ccc(Br)cc2)C12C(=O)Nc1ccccc12 (centres undefined),81.4%
4,Cc1cc(N/C=c2\sc3ncnn3c2=O)no1,101%
5,CCCCCCCCCCCCCCCCCN,101%
6,Cc1cccc(C)c1NCc1nnc(-c2ccco2)o1,100%
7,CC(=O)O[C@H]1Cc2c([nH]c3ccccc23)[C@@H](c2ccc(Cl)cc2)N1C(=O)CCNC(C)(C)C,8.31% (active)
8,CN(Cc1ccccc1)c1ccc(SC#N)cc1,84.2%
9,CC(C(=O)O)n1cc(C#N)c(=O)[nH]c1=O (centres undefined),103% and 107%
10,CC1CCNC(C)C1 (centres undefined),99.2%
11,CNC(=S)NC(C)(C)C,111%
12,COC(=O)/C=C1/SC(=Nc2ccc(C)cc2)N(CCc2c[nH]c3ccc(O)cc23)C1=O,48%
13,CNC(=O)c1cn2c3c(c(N4CCN(C)CC4)c(F)cc3c1=O)OC[C@@H]2C,97.7%
14,CSc1nccc(-c2c(-c3ccc(F)c(OCc4ccc(F)cc4)c3)nc3sccn23)n1,23.3%
15,c1ccc2[nH]c(-c3ccc(Nc4nc(N5CCCC5)nc5[nH]ncc45)cc3)nc2c1,-38.5% (active)
16,COC(=O)c1ccc2c(C(=Nc3ccc(N(C)C(=O)CN4CCN(C)CC4)cc3)c3ccccc3)c(O)[nH]c2c1,91%
17,c1ccc(Oc2c3ccccc3nc3ccccc23)cc1,-4.55% (active)
18,COc1cc(/C=C/C(=O)c2ccc(NC(=O)CN3CCN(c4cc5c(cc4F)c(=O)c(C(=O)O)cn5C4CC4)CC3)cc2)cc(OC)c1OC,-1.82% (active)
19,COc1ccc2nc3nc4ccc[nH]c4cc3c2c1,-36.6% (active)
20,N#CC1C=Cc2c(ccc3ccccc23)N1C(=O)c1ccccc1 (centres undefined),-10.5% (active)
21,Cc1[nH]c(N=Nc2ccccc2)nc1N=Nc1ccccc1,24.1%

row,Compound,growth
1,O=[N+]([O-])c1ccccc1C(O)Cc1ccc2ccccc2n1 (centres undefined),79.7%
2,CCOc1ccc(/C=N\N=C\c2ccc(OCC)cc2)cc1,77%
3,Oc1c(Cl)cc(Cl)c2ccc(Cn3cc(-c4ccc(C(F)(F)F)cc4)nn3)nc12,39.6%
4,CC(=O)Nc1nc2c(s1)C1=CC[C@H]3[C@@H]4CC[C@H](C(C)=O)[C@@]4(C)CC[C@@H]3[C@@]1(C)CC2,69.7%
5,CC(=O)/C(=C/c1ccccc1)C(=O)CC(C)C,93.7%
6,C=C1C(=O)O[C@H]2[C@H]1CC/C(COC(=O)NCC(=O)Nc1ccc(OC)c(C(N)=O)c1O)=C\CC[C@@]1(C)O[C@@H]21,8.85% (active)
7,CN1CCN(c2ccc3nc(-c4[nH]ncc4Nc4ncnc5c4OCCCN5)[nH]c3c2)CC1,-76.3% (active)
8,COc1ccc(C(=O)NC(=O)Nc2ccc3c(c2)NC(=O)/C3=C\c2[nH]c(C)c(C(=O)O)c2C)c(F)c1,12.3%
9,O=C(Nc1ccc(/C=C2\SC(=O)N(Cc3ccc(OC(F)(F)F)cc3)C2=O)cc1)c1ccc(Cl)c([N+](=O)[O-])c1,12.5%
10,COc1ccccc1C1OC2=Nc3cc(C)c(C)cc3NC2C1=O (centres undefined),66.2%
11,O=C1NN(C(=O)c2ccccc2)C(c2ccc(Cl)c(Cl)c2)=C/C1=C\c1ccccc1[N+](=O)[O-],53.9% [6.75 µM]
12,CC(=O)Nc1ccc(C=Nc2ccc3ccccc3c2)cc1,107%
13,COC(=O)c1cc2c(=O)[nH]cc3c2c(n1)CCC3,97.7%
14,CC(=O)OCC1OC(OCC2OC(OC(C)=O)C(OC(C)=O)C(OC(C)=O)C2OC(C)=O)C(OC(C)=O)C(OC(C)=O)C1OC(C)=O (centres undefined),81.3%
15,CC(Cc1ccco1)C(=O)NC(N)=O (centres undefined),95.7%
16,Cc1ccc(NCc2cn(-c3ccc(C(=O)O)cc3)nc2-c2ccc(C(=O)O)cc2)cc1,120%
17,COc1cc(C2CC(c3cccc(Nc4ccnc5cc(Cl)ccc45)c3)=NN2C=O)cc(OC)c1OC (centres undefined),-37.1% (active)
18,NC(CSC(c1ccccc1)(c1ccccc1)c1cccc2ccccc12)C(=O)O (centres undefined),86%
19,c1ccc(CCc2ccccc2-c2cc(-c3ccccc3)on2)cc1,93.8%
20,Cc1nc2ccccc2c(/C=C/c2ccc(Cl)cc2)c1C(=O)/C=C/c1ccccc1,12.7%
21,CC(C)=CCC[C@](C)(O)[C@H]1CC[C@]2(C)[C@@H]1CC[C@@H]1[C@@]3(C)CCC(NC(=O)c4ccccc4C(=O)O)C(C)(C)[C@@H]3CC[C@]12C (some centres undefined),89.4%
